This is a sample that favours compounds with a hit; in the whole collection about 3.4% have one here.
PLK1 PBD inh: PLK1 (human) polo-box domain binding inhibition | P53350 | Plk1 PBD binding of FITC phosphopeptide, fluorescence polarization | Potency, µM, without a hit: max response, negative = inhibition, actives largely listed as inhibitors | 360,000 tested, 2.8% active | AID 720504; also: series mostly up to about 57 µM; % is scaled to controls: 0 for no effect and ±100 for the full control effect; nearly all actives have a fitted effect of over 65% in size
Target sequence (P53350 whole entry, looked up, the tested form may be a part): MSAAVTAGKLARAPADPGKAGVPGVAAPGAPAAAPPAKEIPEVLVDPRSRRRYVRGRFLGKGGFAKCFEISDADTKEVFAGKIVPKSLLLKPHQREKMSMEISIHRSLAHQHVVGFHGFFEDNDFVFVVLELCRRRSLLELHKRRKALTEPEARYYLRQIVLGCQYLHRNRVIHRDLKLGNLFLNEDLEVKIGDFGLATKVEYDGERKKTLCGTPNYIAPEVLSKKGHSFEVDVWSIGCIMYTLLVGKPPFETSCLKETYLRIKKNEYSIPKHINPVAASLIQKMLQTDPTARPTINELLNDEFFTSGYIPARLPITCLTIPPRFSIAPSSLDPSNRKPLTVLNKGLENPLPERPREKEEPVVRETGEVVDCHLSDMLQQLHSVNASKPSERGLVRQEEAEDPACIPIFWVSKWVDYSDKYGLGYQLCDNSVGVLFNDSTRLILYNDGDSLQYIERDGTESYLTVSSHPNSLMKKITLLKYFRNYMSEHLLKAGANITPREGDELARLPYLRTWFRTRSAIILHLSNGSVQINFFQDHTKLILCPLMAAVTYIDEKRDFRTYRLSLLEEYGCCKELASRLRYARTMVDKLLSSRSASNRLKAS
Mito fusion act: inhibitors of mitochondrial division or activators of mitochondrial fusion; S. cerevisiae fusion-defective mutant growth rescue, CellTiterGlo 48 h; 320,000 tested, 0.23% active; Potency, µM (highest dose often 46.1 µM), inactives show at the top dose growth rescue (activation), hits mostly activators; also: % of control where 0% means no effect; nearly all actives have a fitted effect of over 45% in size
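Read-out: ATP-based luminescence (CellTiterGlo, 10 min ambient) reporting growth of fusion-defective ts yeast after 48 hours at 37C on glycerol/ethanol YPEG medium in the presence of compound.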
KAT2A inh: inhibitors of human GCN5L2 histone acetyltransferase | GCN5L2 HAT assay, ThioGlo1 CoA-SH fluorescence | Potency, µM (doses to about 58.9 µM), for the others: at the highest dose activity change, negative = inhibition, actives largely listed as inhibitors | 390,000 tested, 0.21% active | AID 504327; also: % is scaled to controls: 0 for no effect and ±100 for the full control effect
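Enzyme at 20nM final was mixed with library compounds for 15 min at room temperature. Peptide H3(1-25) at 75uM, acetyl-CoA at 70uM and ThioGlo1 at 50uM were then added. Plates were read immediately and after 20 min (Ex340nm/Em540nm).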
GLS inhibitor: blocks human kidney-isoform glutaminase activity | O94925 | GLS enzymatic activity, qHTS titration | Potency, µM (highest dose often 45.5 µM), without a hit: at the top dose activity change, negative = inhibition, most hits filed as inhibitors | 410,000 tested, 0.21% active | AID 624170; also: % is scaled to controls: 0 for no effect and ±100 for the full control effect
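Coupled fluorescence readout: glutamate oxidase/HRP/Amplex Red detect glutamate formed by hKGA from L-glutamine (1 mM solution added). Buffer 45 mM KH2PO4 pH 8.2, 0.02% Tween-20; reads at t0 and 30 min RT.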
VDR inhibitor: vitamin D3 receptor (human) inhibition | VDR-SRC2-3 peptide fluorescence polarization, 2 h | Potency, µM, for the others: max response, negative = inhibition, actives largely listed as inhibitors | 400,000 tested, 0.93% active | P11473; also: % is scaled to controls: 0 for no effect and ±100 for the full control effect
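Measured by FP: displacement of SRC2-3 coactivator peptide from VDR by library compounds, following a two-hour ambient incubation.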
PKM2 act: increases activity of human pyruvate kinase M2 | P14618 | purified PKM2, Kinase-Glo ATP luminescence, activation; response scale: 0% is enzyme alone, no compound | Potency, µM (titrated, usually from 57.5 µM), inactives show at the top dose activation, actives largely listed as activators | 260,000 tested, 0.34% active | AID 1631; also: % is scaled to controls: 0 for no effect and ±100 for the full control effect; nearly all actives have a fitted effect of over 55% in size
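Purified hPK-M2 (>95% pure) converted ADP (0.1 mM final) to ATP with 0.5 mM PEP in 50 mM imidazole pH7.2, KCl, MgCl2, Tween 20, BSA; 1 h at room temperature. ATP detected by Kinase-Glo luminescence.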
An asterisk follows results filed as active; [ ] = dose if it differs, or a comment. Calls follow the shape of the dose curve; as a rule, active = well fitted curve in the direction sought with a large enough effect; inconclusive = small, poorly fitted or top-dose-only effect, or another doubt; inactive = no such curve, though single readings can be large; an effect the other way counts as inactive or inconclusive. Potency is read from the fitted curve at half-maximal effect.

For Cc1cccc(C)c1Nc1nnc(SCC(=O)c2ccc(Br)s2)s1 the results were PLK1 PBD inh 24µM*, Mito fusion act 18µM*, KAT2A inh -9%, GLS inhibitor 16%, VDR inhibitor inconclusive and PKM2 act -4%.
For O=C1C(F)=CC(COC(c2ccccc2)(c2ccccc2)c2ccccc2)OC1n1cc(F)c(=O)[nH]c1=O (stereo unspecified) the results were PLK1 PBD inh 6µM*, GLS inhibitor inconclusive and VDR inhibitor 45µM*.
For CCOCCCNC(=O)Cn1cnc2c(cnn2-c2ccc(OC)cc2)c1=O the results were PLK1 PBD inh 27µM*, Mito fusion act -1%, KAT2A inh -20%, GLS inhibitor 11%, VDR inhibitor -24% and PKM2 act -22%.
CCOC(=O)c1[nH]c(C)c(C(=O)/C=C/c2ccc(C(=O)O)cc2)c1C was read as PLK1 PBD inh -4%, Mito fusion act 3%, KAT2A inh -10%, GLS inhibitor 0% and VDR inhibitor -15%.
Cc1cc(N2O[C@]34C=C[C@]25C[C@@H](O)CC[C@]5(C)C3CC[C@]2(C)[C@@H]([C@H](C)/C=C/[C@H](C)C(C)C)CC[C@H]24)no1 (stereo partly specified) was read as PLK1 PBD inh 24µM*, KAT2A inh -4%, GLS inhibitor 4% and VDR inhibitor inconclusive.
For CCN(CC)S(=O)(=O)c1ccc2c(c1)nc(SCc1nc3ccsc3c(=O)[nH]1)n2CC the results were PLK1 PBD inh -13%, Mito fusion act 1%, KAT2A inh -3%, GLS inhibitor inconclusive, VDR inhibitor -25% and PKM2 act 13µM*.
O[C@H]1C[C@H](c2ccc(Cl)cc2)N(CC2CCCCC2)C[C@@H]1n1cc(-c2ccc(F)cc2)nn1 was read as PLK1 PBD inh 0% and GLS inhibitor -9%.
Cc1ccc(C)c(-n2c3nc(=O)[nH]c(=O)c-3cc3cc([N+](=O)[O-])ccc32)c1 was read as PLK1 PBD inh 7.5µM*, Mito fusion act -4%, KAT2A inh -7%, GLS inhibitor -21%, VDR inhibitor inconclusive and PKM2 act 1%.
For O=S(=O)(c1ccc2c(c1)OCO2)N1CCN(c2nc(-c3cccs3)nc3ccccc23)CC1 the results were VDR inhibitor 0%.
Screening O=C(NNc1ccc(-c2csnn2)cc1)c1ccccc1C(F)(F)F returned PLK1 PBD inh -23%, Mito fusion act -5%, KAT2A inh -1%, GLS inhibitor 11µM*, VDR inhibitor -1% and PKM2 act -5%.
`COc1ccccc1CN(Cc1cc2cc3c(cc2[nH]c1=O)OCCO3)Cc1nnnn1Cc1ccco1` gave PLK1 PBD inh inconclusive, Mito fusion act 3%, KAT2A inh inconclusive, GLS inhibitor inconclusive, VDR inhibitor inconclusive and PKM2 act 20µM*.
COc1cc(C2NC(=O)C(C#N)=C(S)N2c2ccc(C)cc2)ccc1OC(C)C (stereo unspecified) was read as PLK1 PBD inh inconclusive, Mito fusion act 6%, KAT2A inh -3%, GLS inhibitor 28%, VDR inhibitor 28µM* and PKM2 act -17%.
Screening Nc1cc(S(=O)(=O)Nc2cc(Cl)ccc2Cl)ccc1N1CCOCC1 returned PLK1 PBD inh 1.9µM*, Mito fusion act 11%, KAT2A inh -22%, GLS inhibitor inconclusive, VDR inhibitor 35µM* and PKM2 act -2%.
Screening O=C(Nc1cc(Cl)ccc1-n1cncn1)c1cc(F)c(F)c(F)c1F returned PLK1 PBD inh -2%, Mito fusion act inconclusive, KAT2A inh 5%, GLS inhibitor -4% and VDR inhibitor inconclusive.
For Cc1ccc(NC(=O)CSc2nnc(C)c(=O)n2N)cc1Cl the results were PLK1 PBD inh -14%, Mito fusion act 7%, KAT2A inh -5%, GLS inhibitor 1%, VDR inhibitor 2% and PKM2 act inconclusive.
`C/C(=N/NS(=O)(=O)c1ccc(Cl)cc1)c1cccc(NC(=O)c2ccc(Cl)cc2Cl)c1` gave PLK1 PBD inh 19µM*, Mito fusion act 15%, KAT2A inh inconclusive, GLS inhibitor 62%, VDR inhibitor -4% and PKM2 act 3%.
CC1=C(/C=C/C(C)=C/C=C/C(C)=C/C=C/C=C(C)/C=C/C=C(C)/C=C/C2=C(C)C(=O)C(O)CC2(C)C)C(C)(C)CC(O)C1=O (stereo unspecified) was read as KAT2A inh -3% and VDR inhibitor -19%.
CC(=O)N1CCN(c2ccc(NCc3cccs3)cc2)CC1 was read as PLK1 PBD inh inconclusive, Mito fusion act -6%, KAT2A inh -4%, GLS inhibitor 28%, VDR inhibitor -18% and PKM2 act 3%.
Cc1oc(-c2cccs2)nc1CS(=O)CC(=O)NC1CCCCCC1 (stereo unspecified) was read as PLK1 PBD inh 21µM*, Mito fusion act 0%, KAT2A inh -4%, GLS inhibitor 0%, VDR inhibitor inconclusive and PKM2 act 9%.
For CN(C)c1ccc(C(c2nnnn2C(C)(C)C)N2CCN(C(=O)c3ccco3)CC2)cc1 (stereo unspecified) the results were PLK1 PBD inh -2%, Mito fusion act 1%, KAT2A inh -3%, GLS inhibitor 26%, VDR inhibitor 16µM* and PKM2 act 1%.
For O=C(Nc1ccc(S(=O)(=O)N2CCCCC2)cc1)c1ccccc1Cl the results were PLK1 PBD inh 30µM*, Mito fusion act 3%, KAT2A inh -3%, GLS inhibitor 25%, VDR inhibitor -17% and PKM2 act 5%.
`Cn1ccc(-c2ccccc2)n1` gave PLK1 PBD inh -3%, Mito fusion act -3%, KAT2A inh -1%, GLS inhibitor 1%, VDR inhibitor 13% and PKM2 act 0%.
CCc1nc2ccc(C(=O)N3CCN(c4ccccc4)CC3)cn2c1N(CCC(C)C)CCN(C)C was read as PLK1 PBD inh -4% and GLS inhibitor 31%.
Screening CCOc1ccccc1NC(=O)c1cc(S(=O)(=O)N2CCOCC2)ccc1C returned PLK1 PBD inh -12%, Mito fusion act 3%, KAT2A inh -1%, GLS inhibitor 0% and VDR inhibitor -7%.
`CCCCCCCCCCCNC(=O)c1ccoc1C` gave PLK1 PBD inh inconclusive, Mito fusion act -14%, KAT2A inh -10%, GLS inhibitor 8%, VDR inhibitor 79µM* and PKM2 act 10%.
For O=[N+]([O-])c1cc(-c2ccccc2)cc([N+](=O)[O-])c1O the results were PLK1 PBD inh inconclusive, GLS inhibitor 3% and VDR inhibitor -15%.

Compound activity: PubChem, National Center for Advancing Translational Sciences (NCATS)
